Screening data from PubChem BioAssay.
FLuc modulator: qHTS profiling assay for firefly luciferase inhibitor/activator using purifed enzyme and Km concentrations of substrates (counterscreen for miR-21 project); actives 6.9% (n = 360,000); Potency, µM (titrated, usually from 57.5 µM), inactives show at the highest dose activity change, negative = inhibition, most hits filed as inhibitors; purified FLuc, Km substrates, luminescence inhibition; AID 588342, 2011;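 also: plate controls were vehicle for no effect and reference inhibitor for full effect; nearly all actives have a fitted effect of over 55% in size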
Target sequence (P08659 whole entry, looked up): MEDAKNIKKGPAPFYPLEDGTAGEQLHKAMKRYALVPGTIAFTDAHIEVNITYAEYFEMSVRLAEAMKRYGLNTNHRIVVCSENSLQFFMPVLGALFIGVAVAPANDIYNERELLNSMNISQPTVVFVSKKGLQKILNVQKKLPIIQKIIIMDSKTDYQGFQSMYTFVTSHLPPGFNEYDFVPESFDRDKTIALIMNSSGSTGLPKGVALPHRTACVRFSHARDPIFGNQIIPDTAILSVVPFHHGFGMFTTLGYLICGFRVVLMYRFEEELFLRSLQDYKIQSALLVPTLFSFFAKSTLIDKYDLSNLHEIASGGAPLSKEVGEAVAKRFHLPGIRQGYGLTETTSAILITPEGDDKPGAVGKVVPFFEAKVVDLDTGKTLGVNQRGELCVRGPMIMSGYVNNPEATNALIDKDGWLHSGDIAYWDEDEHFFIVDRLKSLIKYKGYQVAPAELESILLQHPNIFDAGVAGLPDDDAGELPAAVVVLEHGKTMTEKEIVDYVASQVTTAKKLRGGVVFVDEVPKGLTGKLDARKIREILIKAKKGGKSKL
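Biochemical qHTS of compounds, final roughly 60 µM downward over six points, against 10 nM purified firefly luciferase using Km concentrations of substrates (10 uM D-luciferin, 10 uM ATP) in Tris acetate pH 7.5 buffer; luminescence output.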
Rab9 promoter act: qHTS Assay for Rab9 Promoter Activators; Huh7 Rab9 promoter-luciferase reporter, luminescence, 24 h; AID 485297, 2010; actives 2.8% (n = 320,000); Potency, µM (titrated, usually from 9.22 µM), without a hit: at the top dose activation, negative = inhibition, actives largely listed as activators; also: % of control where 0% means no effect; nearly all actives have a fitted effect of over 60% in size
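Stable Rab9-luc Huh7, 1500 cells/well, 2 h settle; cmpd in DMSO, 24 h, 37 °C/5% CO2; luciferase reagent 10 min RT; luminescence.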
SMN2 splice enh: qHTS Assay for Enhancers of SMN2 Splice Variant Expression; HEK293 SMN2-luciferase splicing reporter, luminescence, 30-36 h; Potency, µM (series often up to 46.1 µM), for inactives: at the top dose activity change, positive = activation, most hits filed as activators; actives 2.8% (n = 210,000); AID 1458, 2008; also: % of control where 0% means no effect; nearly all actives have a fitted effect of over 55% in size
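HEK293 cells carry an SMN2 […]–luciferase reporter in which exon 7 inclusion puts luciferase in frame. Cells were plated 10-12 h before compound addition, then incubated 30-36 h at 37C. ONE-Glo luminescence was read; sodium butyrate at 4.5 mM final served as control.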
ELG1 genotox: qHTS screen for small molecules that induce genotoxicity in human embryonic kidney (HEK293T) cells expressing luciferase-tagged ELG1 | actives 1.3% (n = 330,000) | Potency, µM (doses to about 46 µM), for inactives: at the top dose activity change, positive = activation, most hits filed as activators | HEK293T ELG1-luciferase reporter, luminescence, 16 h | AID 504466, 2011; also: % of control where 0% means no effect; nearly all actives have a fitted effect of over 60% in size
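HEK293T cells expressing luciferase-tagged ELG1 were exposed to compound or DMSO vehicle for 16 hr at 37 °C and 5% CO2. Luciferase activity was then measured with ONE-Glo after 30 min at room temperature.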
NPC1 promoter act: qHTS Assay for NPC1 Promoter Activators. Huh7 NPC1 promoter luciferase reporter, 24 h. Potency, µM (top dose mostly 9.22 µM), for inactives: at the top dose activation, most hits filed as activators. actives 2.4% (n = 320,000); also: % of control where 0% means no effect; nearly all actives have a fitted effect of over 60% in size
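Compounds in DMSO were transferred onto Huh7 NPC1-luciferase reporter cells pre-incubated 2 h; after 24 h at 37 °C, Amplite reagent was dispensed and luminescence recorded 10 min later.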
* marks the source's active call; other numbers are inactive results; [ ] = dose if it differs, or a comment. Most compounds without a hit are left out; they make up all but 7.4% or so of the library. Calls follow the shape of the dose curve; as a rule, active = well fitted curve in the direction sought with a large enough effect; inconclusive = small, poorly fitted or top-dose-only effect, or another doubt; inactive = no such curve, though single readings can be large; an effect the other way counts as inactive or inconclusive. Potency is read from the fitted curve at half-maximal effect.

What do the screens show for `Cc1c(C(=O)OCC(=O)c2ccc3c(c2)OCCO3)oc2ccccc12`?
FLuc modulator: 9.5µM*; Rab9 promoter act: 22%; SMN2 splice enh: -11%; ELG1 genotox: 7%; NPC1 promoter act: 12%

What do the screens show for `CNC(=S)N/N=C/c1cccc(OCc2ccccc2F)c1`?
FLuc modulator: 4.8µM*; Rab9 promoter act: 18%; SMN2 splice enh: 1%; ELG1 genotox: inconclusive; NPC1 promoter act: 13%

How did Cc1cc(C)cc(N2CCn3c2nc2c3c(=O)n(CCCc3ccccc3)c(=O)n2C)c1 do in these assays?
FLuc modulator: -17%

How did Nc1nnc(-c2ccncc2)s1 do in these assays?
FLuc modulator: 6%; Rab9 promoter act: 3%; SMN2 splice enh: 24%; ELG1 genotox: 0%; NPC1 promoter act: -5%

Results for CSc1cccc(-n2cc(-c3ccc4c(c3)OCO4)[nH]c2=O)c1 ?
FLuc modulator: 21µM*; Rab9 promoter act: inconclusive; SMN2 splice enh: inconclusive; ELG1 genotox: inconclusive; NPC1 promoter act: 5%

Results for O=C(c1ccc(Cl)c(Cl)c1)c1cnc(Nc2ccccc2)s1 ?
FLuc modulator: 6%; Rab9 promoter act: 6%; SMN2 splice enh: -4%; ELG1 genotox: 2%; NPC1 promoter act: 1%

Results for c1ccc(-c2noc(-c3ccc4ccccc4c3)n2)cc1 ?
FLuc modulator: 0.27µM*; Rab9 promoter act: -15%; SMN2 splice enh: -9%; ELG1 genotox: inconclusive; NPC1 promoter act: -17%

Results for CCN(Cc1ccncc1)C(=O)c1cc(COc2c(F)cccc2F)on1 ?
FLuc modulator: 0%; Rab9 promoter act: -3%; ELG1 genotox: -5%; NPC1 promoter act: 0%

How did O=S(=O)(c1ccsc1)N1CC=C(c2ccccc2)CC1 do in these assays?
FLuc modulator: -12%; Rab9 promoter act: 14%; ELG1 genotox: -5%; NPC1 promoter act: 1%

Results for CCOC(=O)CSc1nc2ccc(NC(C)=O)cc2s1 ?
FLuc modulator: inconclusive; Rab9 promoter act: -1%; ELG1 genotox: 0%; NPC1 promoter act: 0%

How did CCc1cc2cc(C(=O)N3CCN(c4ccccc4)CC3)sc2s1 do in these assays?
FLuc modulator: 7%; Rab9 promoter act: 1%; SMN2 splice enh: 7%; ELG1 genotox: -1%; NPC1 promoter act: -1%

What do the screens show for `S=C(S)NCCCn1ccnc1`?
SMN2 splice enh: -5%[9.22 µM]

How did CCCCCn1cc2c(c1-c1ccccc1Br)c(=O)n(C)c(=O)n2C do in these assays?
FLuc modulator: -11%; SMN2 splice enh: -11%

What do the screens show for `CCOc1ccc(-c2cn(-c3ccc(OC)cc3)c(SC)n2)cc1`?
FLuc modulator: 5.4µM*; Rab9 promoter act: 4µM*; SMN2 splice enh: 11µM*; ELG1 genotox: inconclusive; NPC1 promoter act: inconclusive

What do the screens show for `CCCc1cc(=O)[nH]c(Nc2cc(OC)ccc2OC)n1`?
FLuc modulator: 0%; Rab9 promoter act: -1%; SMN2 splice enh: 1.3µM*; ELG1 genotox: -2%; NPC1 promoter act: 1%

How did CC1CCc2c(sc(NC(=O)c3cccs3)c2C(=O)O)C1 (stereo not given) do in these assays?
FLuc modulator: 6.7µM*; Rab9 promoter act: 26%[1.84 µM]; ELG1 genotox: -5%; NPC1 promoter act: 19%

Results for CCc1ccc(NC(=S)N2CCCC2)cc1 ?
FLuc modulator: 21µM*; Rab9 promoter act: inconclusive; ELG1 genotox: 18µM*; NPC1 promoter act: inconclusive

What do the screens show for `CCOC(=O)C1(CCc2ccccc2)CCN(C(=O)Cc2nonc2C)CC1`?
FLuc modulator: 19µM*; Rab9 promoter act: inconclusive; SMN2 splice enh: 3%; ELG1 genotox: 12%; NPC1 promoter act: -1%

Results for O=C(O)c1cccc(N/N=C(\N=Nc2ccccc2)c2ccccc2)c1 ?
FLuc modulator: 17µM*; Rab9 promoter act: inconclusive; ELG1 genotox: inconclusive; NPC1 promoter act: inconclusive

What do the screens show for `CC1CCCN(C(=S)Nc2ccc(F)cc2)C1` (stereo not given)?
FLuc modulator: -18%; Rab9 promoter act: 3%; SMN2 splice enh: 0%; ELG1 genotox: -5%; NPC1 promoter act: -1%

Results for Cc1ccc2c(c1)COc1c3ccc(C(=O)N[C@@H](CO)C(C)C)cc3nn1-2 ?
FLuc modulator: 6.7µM*; Rab9 promoter act: 3.5µM*; ELG1 genotox: inconclusive; NPC1 promoter act: 1.8µM*

How did C/C(=N\OC(=O)c1ccc(C)cc1)c1sc(C)nc1C do in these assays?
FLuc modulator: 2.7µM*; Rab9 promoter act: -2%; SMN2 splice enh: -10%; ELG1 genotox: 0%; NPC1 promoter act: -4%

Results for Cc1ccc(C(=O)O/N=C/C2=C(Cl)c3ccccc3CC2)cc1 ?
FLuc modulator: 24µM*; Rab9 promoter act: 1%; SMN2 splice enh: -18%; ELG1 genotox: 0%; NPC1 promoter act: -3%

What do the screens show for `C=CCn1c(SCc2ccc(C(=O)Nc3nccs3)cc2)nnc1-c1ccc(C)c(Cl)c1`?
FLuc modulator: 11µM*; Rab9 promoter act: -1%; SMN2 splice enh: -97%; ELG1 genotox: -14%; NPC1 promoter act: 1%

Results for CC(C)c1ccc(/C=N/NC(=O)c2nnn(-c3nonc3N)c2CSC2=NCCS2)cc1 ?
FLuc modulator: -15%; Rab9 promoter act: -5%; SMN2 splice enh: -5%; ELG1 genotox: -6%; NPC1 promoter act: 0%

Results for C/C(=N\NC(=O)c1ccccc1O)c1cccs1 ?
FLuc modulator: 7.6µM*; Rab9 promoter act: 0.56µM*; SMN2 splice enh: 3.5µM*; ELG1 genotox: inconclusive; NPC1 promoter act: 0.56µM*

Results for COC(=O)c1ccc(N2CCOCC2)c(F)c1 ?
FLuc modulator: inconclusive; Rab9 promoter act: 12%; SMN2 splice enh: -6%; ELG1 genotox: inconclusive; NPC1 promoter act: 0%

Results for COc1cc(Nc2ccccn2)cc(C(=O)Nc2cccc(C(F)(F)F)c2)c1 ?
FLuc modulator: inconclusive; Rab9 promoter act: -10%; ELG1 genotox: -13%; NPC1 promoter act: 2%

Results for COc1cccc(C(=O)NCC(=O)N/N=C/c2cccnc2)c1 ?
FLuc modulator: 3%; Rab9 promoter act: 0%; ELG1 genotox: 2%; NPC1 promoter act: -2%

What do the screens show for `Cc1ccc2nc(-c3ccc(Cl)cc3)cc(C(=O)OCC(=O)c3ccccc3)c2c1`?
FLuc modulator: -19%; SMN2 splice enh: -5%

How did CC12COC3(C(=O)Nc4ccccc4)CC1CCC32C (stereo not given) do in these assays?
FLuc modulator: -2%; Rab9 promoter act: 0%; ELG1 genotox: 0%; NPC1 promoter act: -6%

Results for O=C(c1cn(-c2ccccc2)nc1-c1ccccc1)N1CCN(c2ccccn2)CC1 ?
FLuc modulator: 11µM*; Rab9 promoter act: -5%; SMN2 splice enh: 7%; ELG1 genotox: -9%; NPC1 promoter act: -1%

What do the screens show for `Cc1noc(C)c1C(=O)N(C)CC(=O)Nc1ccc(F)c(F)c1F`?
FLuc modulator: -1%; Rab9 promoter act: 0%; ELG1 genotox: -7%; NPC1 promoter act: -4%
